About 17,000 (4.7%) of roughly 360,000 compounds were called active. Not shown: some 5% with an inconclusive outcome. Shown is part of a subset that was picked to be rich in actives. Values without a mark were called inactive. No stated cut-off is given here; in the data, active means activity change below about -50%; inconclusive means mostly about -30% to -49%; inactive means weaker than that.
Experiment: qHTS for Inhibitors of Inflammasome Signaling: IL-1-beta AlphaLISA Primary Screen
Conditions: THP-1 LPS/ATP IL-1B secretion, 16 h, at 57.5 µM, hits give low values
From the text: Inflammasomes are a set of intracellular multi-protein complexes that enable autocatalytic activation of inflammatory caspases and drive the innate immune response to counter harmful agents. […] A qHTS assay, based on AlphaLISA technology, was developed to screen the Molecular Libraries Small Molecule Repository (MLSMR) to look for novel inflammasome inhibitors. The assay detects IL-1B using AlphaLISA anti-IL-1B acceptor and donor beads. A decreased emission signal, indicating reduced IL-1B secretion, is the desired outcome for this assay. NIH Chemical Genomics Center [NCGC] NIH Molecular Libraries Probe Centers Network [MLPCN] MLPCN Grant: MH095513 Assay Provider: Shyam Biswal Ph.D., Johns Hopkins University Immunity. 2012 Jul 27;37(1):85-95. PMID: 22819042 [2] Curr Pharm Des. 2012;18(16):2320-8. PMID: 22390695
Three microliters containing 3000 THP-1 cells were dispensed into the wells of solid, white, tissue culture treated Greiner 1,536-well plates. Library compounds and positive control, Glyburide, were pin-transferred (23 nL) by a Kalypsys pin-tool equipped with a 1,536-pin array, resulting in final compound concentration ranges of 2.5 nM to 57.5 uM. After 1 hr of cell culture incubation (37 °C, 5% CO2), 1 microL of 1 microg/mL lipopolysaccharide (250 ng/mL, final) and 5 mM ATP (1.25 mM, final) were added to stimulate the cells. After 16 hr of cell culture incubation with the compounds, 1.5 uL of anti-IL-1B acceptor beads (6 ug/mL, final) and biotinylated antibody (0.6 nM, final) were added to the plate, followed by a 1 hr incubation at ambient temperature. To detect the secreted IL-1B, 1.5 uL of AlphaLISA SA-Donor beads (24 ug/mL, final) were added, followed by 30 min of incubation in the dark at ambient temperature. The AlphaLISA signal was read by a PerkinElmer EnVision plate reader with an ultrasensitive luminescence detector and 1536 Plate HTS AlphaScreen aperture (excitation of 680nm and emission of 615nm).
On the % scale 0 is the no-effect control and ±100 the full control effect.

| Structure (SMILES) | activity change |
| --- | --- |
| CC1C2Cn3c(nc4ccccc43)C1N(C)O2 (centres undefined) | 32.4% |
| CCOC(=O)CC(SP1(=S)OCC2(CCCCO2)C(C2CCCCO2)O1)C(=O)OCC (centres undefined) | 17.2% |
| Cc1ccnc(-n2c(C)cc(/C=C3\C(=O)NC(=S)N(C)C3=O)c2C)c1 | -79.4% (active) |
| c1cncc(CNC2=NCCC2)c1 | 34.2% |
| CC1=CC(=Cc2sc3ccccc3[n+]2C)C=C(C)O1 | -51.7% (active) |
| COC(=O)C1=C(c2ccc(F)cc2OCc2ccccc2)C[C@@H]2CC[C@H]1N2C(=O)NCc1ccc(C(C)(C)C)cc1 | -29.4% |
| O=C1/C(=C\c2ccc3c(c2)OCO3)N2CCC1CC2 | -14.8% |
| O=C(c1cc2nc(-c3ccccc3)cc(-c3ccccc3)n2n1)N1CCC2(CC1)OCCO2 | -87.9% (active) |
| c1cc2c(c(NC3=NCCCS3)c1)CCCC2 | -2.25% |
| OC1/C(=C/c2ccc(C(F)(F)F)cc2)N2CCC1CC2 (centres undefined) | 22.5% |
| O=c1[nH]c(=S)n(C2CC2)c(O)c1/C=N/N1CCOCC1 | 33.5% |
| CC1CCC(N(C)C2CCN(C)CC2)CC1 (centres undefined) | 0% |
| CC12CCC3C(CCC4CC(=O)CCC43C)C1CC(=NO)C2=O (centres undefined) | -101% (active) |
| C[C@H]1CN([C@@H](C)CO)C(=O)CCCn2nncc2CO[C@H]1CN(C)C(=O)Oc1ccccc1 | 16.8% |
| CCOC(=O)C1SC2(C(F)(F)C(F)F)CC1(O)c1c(c(OC)c3occc3c1OC)O2 (centres undefined) | 0% |
| CN1CCN(/N=C/c2c[nH]c3ccccc23)CC1 | 7.92% |
| O=C1C2CCN(CC2)C1(CO)CO | -9.66% |
| COc1cccc(N2C(=O)NC(=O)/C(=C\c3ccc([N+](=O)[O-])s3)C2=O)c1 | -0.584% |
| CC(=O)C1(O)CCC2C3CCC4=C(Cl)C(=O)CCC4(C)C3CCC21C (centres undefined) | -20.8% |
| COC(=O)C1=C(c2ccc(F)cc2OCc2ccccc2)C[C@@H]2CC[C@H]1N2C(=O)NCc1ccc(OC)c(OC)c1 | -5.32% |
| COc1ccc(-c2nn(CCC#N)cc2C(=O)O)cc1 | 10.5% |
| CCNc1nc2[nH]c(=O)c3c(c2s1)OC(N)=C(C#N)C3c1cccs1 (centres undefined) | -64% (active) |
| CN1CCC(OC(=O)c2cccc(F)c2)CC1 | -22% |
| O=C1NC(=O)N(c2ccccc2)C(=O)/C1=C/c1ccc([N+](=O)[O-])s1 | -11.6% |
